The sequences below were run on VDR:RXRa (NR concentration 270 nM, RXRa partner concentration 90 nM) (assay: PBM binding z-score (relative to random genomic background probes); higher = stronger binding; sequences stand for … in GC…GCGATTGACAGCGTAGAATGAAGG).
Description: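 Protein-binding microarray (Agilent 4x180K custom design, double-stranded 60-nt probes: 5' GC cap, 34-nt variable region, 24-nt constant primer region; full probe sequence given). Purified or IVT nuclear receptor:RXRα heterodimers (3:1 NR:RXRα, mostly 270:90 nM) or homodimers were incubated for 1 h in PBS with 2% milk and no ligand, then detected with Alexa488 antibodies. Fluorescence from o1-orientation probes (~5 replicates averaged) was converted to z-scores against 500 random hg19 background probes. Variable regions are seed direct-repeat (DR0–DR5) sites, all their single-nucleotide variants and half-site ablations.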

Sequence	PBM binding z-score
TTACCAAGGTGAAAGGTCGATGATGCACGCCTTG	2.23
TCATATCGGTAAATGCTAGGTGAAAGTCCGATCT	0.566
TCGAGTAGGTTACCAATGGGGCGTTCAGCTTTCT	-0.111
CCTAGCAGGCGAATCTGGGTCACTCAAGGCTTGA	-0.0504
CAGCCTAGGTCAGGGCCAGTAAAGGAGGAACGTT	0.0313
AGTCAAAGTTCACTAGGTAACGTACGATTCAGCT	4.24
AGATGTAGGTTAAGGGTCATTCAGGTTGGTTCGC	5.59
TCTGGTTGGTCAAAGGTCACACACTCGAAATGCG	5.33
GCAAGTTGGTCAGTAAAAGGTCACACACCGGTCG	4.11
CCTGCTAGGTCATGGTCAACTAATCTACAGTATG	2
AGAATGAGGTTACCAAAGATCAGGGAGACGCTTG	1.51
GATACAGGGTCGAGGCCAGAGTACGCGTATTGAT	1.41
TCATATAGGTAGATGCTAGGTGAAAGTCCGATCT	0.638
GATACAGGGTCAGCTAGAGGCAAGAGTATGGAAA	2.63
CCTTACGGGTCACTGACAGGTTATCGCATTTGGA	3.85
TCTTGTTGGTCAAAGGTCACACACTCGAAATGCG	5.23
CCCGAAAGGTCGTGCTCAGGTGAGTATACCAAAC	3.47
GATACCGGGTCAGCTAGAGGCCAGAGTATGGAAA	2.26
ACAGACAGGTGATGCAGGTAACTCAGGCTATCAT	-0.283
AGAATGAGGTTATACGTGGATCAGGGAAGAAAGT	1.56

Sequence	PBM binding z-score
TAGCCTAGGTCATTGAGCCAGTATAGTACGCATC	2.1
ATCGAAAGGTCGAAGGTGAATATACCCACCCGAA	3.08
TCTTGTATATCAGCAGGTTAAGAAAGCTGGCCAA	0.851
AGTCAAAGTTCATCTAGGTAAGGTAAGATATGCT	4.6
GCTTACGGGTCAAAGGTTATATCATGAATAGAAT	5.71
TGGCCTAGGTCATTCAGGGGCCAGTATAGAAAGC	2.79
TCATATAGGTAATTCAGGTGAAAGTCGGCATCTA	1.11
TCGAGTCGGTTACCAATGGGGCATTCAGCTTTCT	-0.384
GCTAGCAGGCCATATGGGTCACTCAATGACGGGC	0.951
GCTGCTATGTCAGGTTGGTCAGCTAACGGGTACG	-0.421
GCTATTAGTTGAAAGGCCAACCGAATGATTCTCG	-0.0343
AAAATGAGGTTATACGTAGATCAGGGAAGAAAGT	1.65
TCTAATAGTTGAAGGGCAACCGACGAGTCCGTTT	0.759
CAAACTAGGTCACCGGAAGGTCGAAGTCCGCATG	4.47
ATCGAAAGGTCGAATGTGAGTATACCCACCCGAA	2.84
CGAAGTAGGTCAGAACAGGACAGTGAAGGATGAT	0.559
ATCTCTAGGTACCCAAGTTCAGTGAATGCCGAAC	2.1
ACTATTAGTGGAGACGAGGGCAACCGATAGGTTG	0.101
GCTCGGAGGACAAGTTCAGAGCTTTGTCCGTAGA	0.733
CCAGACAGGAGAAAGGTAACTCAGTCTGGTACGC	0.0971

— the supplement of paper PMC6555819
